Results filed as inconclusive are left out. Unmarked numbers belong to inactive results. The source made the active and inactive calls. The call rests on the fitted dose curve; in most records, active means well fitted activation curve with a large enough effect; inconclusive means small, poorly fitted or top-dose-only effect; inactive means flat fitted curve, though single readings scatter.
Test: qHTS for Inhibitors of Cell Surface uPA Generation: Confirmatory Assay for Cherry-picked Compounds; on inhibition: 0% is about no effect
Conditions: cell surface uPA activity generation, qHTS confirmation; series mostly up to 115 µM; inhibition: at the top concentration
Procedure, shortened: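 RAW 264.7 cells at 4000/well, incubated overnight, then treated with compounds. After 24 h at 37 C, viability was read by ATPlite luminescence. An increase in signal indicates blocked uPA-dependent LF entry.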
Potency means the concentration at half of the fitted maximal effect.

SMILES | inhibition [%] | Potency
CN(c1ccccc1)S(=O)(=O)c1ccc(C(=O)Nc2nnc(C3CC3)o2)cc1 | -2.74 | –
COc1cc(/C=C(/C#N)C(=O)Nc2ccccc2)ccc1OCc1ccc(C(=O)O)cc1 | -0.128 | –
CCc1ccc(OCC(=O)N(Cc2cccs2)C2CCS(=O)(=O)C2)cc1 (stereo not drawn) | 0.364 | –
COc1ccc(-c2csc(NC(C)c3nc4cc(C(=O)NCCCO)ccc4n3Cc3ccc(C)cc3)n2)cc1 (stereo not drawn) | -1.07 | –
O=C(Nc1cccc(NC(=O)c2ccc(F)cc2)c1)c1ccc(F)cc1 | 0.535 | –
CC1CN(C(=O)CCC(=O)NCc2ccccc2)c2ccccc2S1 (stereo not drawn) | 0.274 | –
Cc1cccc(N2C(=O)c3cccc(Oc4ccc(Cl)cc4)c3C2=O)c1 | -1.01 | –
CCOc1ccc(C2(C)CC(=O)N(C)C2=O)cc1 (stereo not drawn) | -2.12 | –
COc1ccc(NS(=O)(=O)c2cccc(C(=O)NCc3ccccc3CN3CCCC3)c2)cc1 | – | 7.36 µM (active)
O=C(Nc1cccc(-c2nn[nH]n2)c1)c1ccc(Cl)s1 | -2.78 | –
Clc1ccc(C2=NN=C3COc4ccccc4N3C2)cc1 | -2.4 | –
COCCN(C(=O)c1ccccc1OC)c1nnc(C)s1 | -2.79 | –
Cc1nc(C(=O)N2CCC(n3nccc3NC(=O)Nc3ccccc3Cl)CC2)cs1 | -2.57 | –
COc1ccc(-c2cc(-c3ccccc3)nc3ncnn23)cc1 | -2.6 | –
NC(=O)c1cc2c3ccccc3ccn2c1-c1ccccc1 | -2.64 | –
O=C(Cc1ccc(Cl)cc1)c1c[nH]c(C(=O)NCCCn2ccnc2)c1 | 1.14 | –
CC1CC(C)(C)Nc2ccc(N=O)cc21 (stereo not drawn) | -3.61 | –
CCNC(=S)NNC(=O)c1ccncc1 | -1.76 | –

Reference: PubChem BioAssay AID720519 (National Center for Advancing Translational Sciences (NCATS), 2013)
